The supplement of paper PMC4894684
Counter-ions that a name gives are not always drawn. ± gives the standard deviation of the averaged measurements.

Each compound was assayed on Toxoplasma gondii RH (in HFF) (assay: parasite growth relative to the screen mean (all compounds = 100%); higher = less inhibition of parasite growth). Conditions: 5 µM; 72 h; oxygen 21 %.
Method in brief: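 Parasite growth was reported relative to the screen mean. In that scale, the mean of all compounds equals 100%, and values are averaged over two screens. Compounds from 10 mM DMSO stocks were pin-transferred to 5 µM final onto confluent human foreskin fibroblasts in 96-well plates, infected within 2 h with RH β-Gal–GFP Toxoplasma (MOI 1:5) and grown 72 h at 21% O2, with parasite number read by a CPRG β-Gal assay against in-plate standard curves. Uninfected host-cell viability was checked with CellTiter-Blue.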

Row | SMILES | parasite growth [%]
1 | CN/C(=N\c1ccc(C2=NNC(=O)CC2C)cc1)NC#N (stereo not drawn) [Siguazodan] | 130 ± 23
2 | O/N=C/c1ccc(-c2ccc(O)c(F)c2)c(Cl)c1O | < 0
3 | COC(=O)/C=C/c1cc(O)ccc1O [Methyl 2,5-dihydroxycinnamate] | 126 ± 30
4 | CCCCCCCCCCC(C)(C)C(=O)Nc1c(OC)cc(OC)cc1OC | 27.8 ± 5.4
5 | CC(=O)Nc1ccc(O)cc1 [Acetaminophen] | 105 ± 2.7
6 | COc1cc(C(=O)OCCCN2CCCN(CCCOC(=O)c3cc(OC)c(OC)c(OC)c3)CC2)cc(OC)c1OC [Dilazep dihydrochloride] | 54.3 ± 11
7 | CCN(CC)CCOC(=O)C1(c2ccc([N+](=O)[O-])cc2)CCCC1 [Nitrocaramiphen hydrochloride] | 99.3 ± 34
8 | CCOC(=O)[C@]12CC1/C(=N\O)c1ccccc1O2 (stereo partly drawn) | 83 ± 23
9 | CN(CCCN1c2ccccc2CCc2ccccc21)CC(=O)c1ccc(Cl)cc1 [Lofepramine] | 185.3 ± 1.1
10 | CCC(CC)(CC(=O)Nc1cccc(/C=C/c2nc(C3CCC3)cs2)c1)C(=O)O [Cinalukast] | 115 ± 12
11 | CCC(C)(C)C(=O)O[C@H]1C[C@@H](C)C=C2C=C[C@H](C)[C@H](CC[C@@H]3C[C@@H](O)CC(=O)O3)[C@H]21 [Simvastatin] | 110 ± 18
12 | N=C(N)NC(=O)c1nc(Cl)c(N)nc1N [Amiloride hydrochloride] | 102 ± 30
13 | N[C@@H]1CCN(O)C1=O | 97.4 ± 22
14 | COP(=O)(OC)OC(c1ccc(Cl)cc1)P(=O)(OC)OC (stereo not drawn) | 79.4 ± 28
15 | CC1C(=O)OC2C(O)C34C5CC(C(C)(C)C)C36C(OC(=O)C6O)OC4(C(=O)O5)C12O (stereo not drawn) [Ginkgolide B] | 82.1 ± 27
16 | N[C@@H](CC(=O)Nc1ccc(Oc2cc(F)c(F)cc2Br)cc1)C(=O)O | 149.3 ± 0.68
17 | COc1ccc2c3c1O[C@H]1C[C@@H](O)C=C[C@@]31CCN(C)C2 [Galanthamine hydrobromide] | 138 ± 30
18 | COc1ccc(NC(=O)c2ccc(-c3ccc(-c4noc(C)n4)cc3C)cc2)cc1OCCN(C)C | < 0
19 | CCN1CCC[C@H]1CNC(=O)c1c(OC)ccc(Br)c1OC [Remoxipride hydrochloride] | 113 ± 3.8

Row | SMILES | parasite growth [%]
20 | N[C@@H](C(=O)O)c1ccc(O)c(C(=O)O)c1 [(R)-3-Carboxy-4-hydroxyphenylglycine] | 148 ± 15
21 | COc1ccc(-c2nc(C(=O)N3CCN(C)CC3)sc2-c2ccc(OC)cc2)cc1 | 112 ± 21
22 | COc1ccc(/C=C/C(=O)Nc2ccccc2C(=O)O)cc1OC [Tranilast] | 111 ± 30
23 | COc1ccc(NS(=O)(=O)c2ccc(I)cc2)cc1N1CCN(C)CC1 | 122 ± 17
24 | O=C(Nc1ccccc1)C12CC1C(=NO)c1ccccc1O2 (stereo not drawn) | 77.3 ± 29
25 | C[N+](C)(C)CCCCCNCC12CC3CC(CC(C3)C1)C2 | 120 ± 3.1
26 | N=C(N)SCCc1c[nH]cn1 [Imetit dihydrobromide] | 91.9 ± 21
27 | COc1nccc(-c2c(-c3ccc(F)cc3)ncn2C2CCC(O)CC2)n1 (stereo not drawn) | < 0
28 | NC(=O)c1ccc(-c2nc(-c3ccccn3)c(-c3ccc4c(c3)OCO4)[nH]2)cc1 | 36.2 ± 32
29 | CC(C)(C)c1ccc(/C=C/C(=O)Nc2ccc3c(c2)OCCO3)cc1 | 133.4 ± 1
30 | CCOC(=O)[C@H](CCc1ccccc1)N[C@H]1CCc2ccccc2N(CC(=O)O)C1=O [Benazepril hydrochloride] | 140 ± 36
31 | COc1ccc(-c2ccc(=N)n(CCCC(=O)O)n2)cc1 | 133 ± 26
32 | O=C1N(c2ccccc2)c2ccccc2C1(Cc1ccncc1)Cc1ccncc1 [Linopirdine dihydrochloride] | 56.5 ± 15
33 | COc1[nH]c2ccc(F)cc2c1C(=O)OCC1CCN(CCNS(C)(=O)=O)CC1.NS(=O)(=O)O | 80.2 ± 32
34 | N=C(N)NC(=O)Cc1c(Cl)cccc1Cl [Guanfacine hydrochloride] | 162 ± 45
35 | CC(C)c1onc(-c2c(Cl)cccc2Cl)c1COc1ccc(/C=C/c2cccc(C(=O)O)c2)c(Cl)c1 | 95.6 ± 18
36 | Cc1nc2c(O)cccc2c(=O)[nH]1 | 122 ± 24
37 | C[C@@H](NCc1cc(Br)cc2[nH]c(=O)c(=O)[nH]c12)P(=O)(O)O | 109 ± 3.7
38 | Cc1ccc([N+](=O)[O-])cc1S(=O)(=O)N(C)C | 74.2 ± 14
